A short description of assay [1]: NCI Yeast Anticancer Drug Screen. Data for the rad50 strain (AID 155).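 Note: 0% = growth of vehicle-only cultures of the same strain.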 The following applies: S. cerevisiae rad50 strain growth inhibition; at 50.0 µM; stronger effect = higher value. In outline: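 Yeast carrying a defined DNA repair defect were exposed to test compounds, and growth was compared with vehicle-treated controls to give percent inhibition.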
Assay [2] in a line: NCI Yeast Anticancer Drug Screen. Data for the mec2-1 strain (AID 157). To be noted: S. cerevisiae mec2-1 strain, at 50.0 µM, stronger effect = higher value. In outline:
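Growth inhibition is read against vehicle-treated controls after compound exposure of the mec2-1 yeast strain, which is defective in DNA damage repair or cell cycle control.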

A short description of assay [3]: NCI Yeast Anticancer Drug Screen. Data for the sgs1 mgt1 strain (AID 161).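 Note: 0% = growth of cultures given vehicle only.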 The following applies: S. cerevisiae sgs1 mgt1 strain, at 50.0 µM, stronger effect = higher value. In outline:
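This yeast growth screen uses a strain with defined DNA-repair lesions; compound-treated growth is compared with vehicle-treated growth.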

A short description of assay [4]: NCI Yeast Anticancer Drug Screen. Data for the cln2 rad14 strain (AID 165).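 Note: 0% = growth equal to vehicle treated cultures.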 To be noted: S. cerevisiae cln2 rad14 strain, at 50.0 µM, stronger effect = higher value. An outline of the steps:
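Growth inhibition, relative to vehicle-treated controls, is the read-out. The test organism is a yeast strain with defined genetic alterations, cln2 rad14.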

A short description of assay [5]: NCI Yeast Anticancer Drug Screen. Data for the bub3 strain (AID 167). To be noted: S. cerevisiae bub3 mutant strain, at 50.0 µM, stronger effect = higher value. An outline of the steps: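 Compounds were applied to a genetically altered yeast strain carrying a cell-cycle control defect. Growth inhibition was scored against vehicle-treated controls.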
The nature of assay [6]: NCI Yeast Anticancer Drug Screen. Data for the mlh1 rad18 strain (AID 175). To be noted: S. cerevisiae mlh1 rad18 strain growth inhibition; at 50.0 µM; stronger effect = higher value. An outline of the steps:
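Cells of a genetically altered yeast strain, deficient in DNA damage repair, were treated with compound. Their growth was then compared with that of vehicle-treated cultures to give inhibition.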

The values below come from PubChem BioAssay (NCI).

Each structure is given as a SMILES string. Compounds without any hit were thinned out: in the full panel of roughly 79,000, 15% have a hit. Values without a mark were called inactive. The source made the active and inactive calls. Cut-off read from the data, not from the text of the source: active = growth inhibition above about 70%; inactive = the rest.

As for `NCCSCCN`, the growth inhibition in assay [1] is -7.65%; in assay [2], -2.45%; in assay [3], -4.65%; in assay [4], -0.3%; in assay [5], 13.2%; in assay [6], 8.15%.

With `CN(CCCN)CCCN`, the growth inhibition in assay [1] was -41.4%; in assay [2], -11.2%; in assay [3], -32.6%; in assay [4] it was -55.6%; in assay [5], -28.6%; in assay [6] it was -21.7%.

For `O=[N+]([O-])c1ccc2nc(Cl)n[n+]([O-])c2c1`, the growth inhibition is 88.7% (active) in assay [1]; 93% (active) in assay [2]; 91.5% (active) in assay [3]; 89.3% (active) in assay [4]; 91.1% (active) in assay [5]; 91.8% (active) in assay [6].

As for `C=C1CC(C2CCC(C)(C)C2)OC1=O` (stereo unspecified), the growth inhibition is 13.7% in assay [1]; 8% in assay [2]; 9.15% in assay [3]; 17.3% in assay [4]; 2.15% in assay [5]; -0.8% in assay [6].

As to `N#C/C(=N\NC(=O)c1cccs1)c1ccccc1Cl`, the growth inhibition in assay [1] was -5.65%; in assay [2], 1.2%; in assay [3], 8%; in assay [4], -33.1%; in assay [5], 9.7%; in assay [6] it was 3.45%.

With `C#C/C=C/CC1OC(C(Br)CC)CC(Br)C2CC1O2` (stereo unspecified), the growth inhibition was 20.6% in assay [1]; 16.8% in assay [2]; 36.4% in assay [3]; 24.4% in assay [4]; 32% in assay [5]; -18.2% in assay [6].

For `O=c1nc(-c2ccccc2)scc1-c1ccccc1`, the growth inhibition is -1% in assay [1]; -10.6% in assay [2]; 3.4% in assay [3]; 19.1% in assay [4]; 10% in assay [5]; -10.1% in assay [6].

In the case of `CC(C)(O)C1COC2=C1C(=O)c1ccccc1C2=O` (stereo unspecified), the growth inhibition in assay [1] is 11.8%; in assay [2], -10.2%; in assay [3], 24.6%; in assay [4] it was 12.6%; in assay [5], 7.2%; in assay [6] it was -35.9%.

Consider `O=c1[nH]c2cc(Cl)ccc2nc1/C=C(\O)c1ccc(O)cc1`, for which the growth inhibition in assay [1] was 31%; in assay [2], 2.25%; in assay [3] it was 0.2%; in assay [4], 7.05%; in assay [5] it was -20%; in assay [6], 13.7%.

`O=C(NC/C=C/Br)NC1CCNc2ccccc21` (stereo unspecified): the growth inhibition in assay [1] is -14.2%; in assay [2] it was -27.4%; in assay [3], 22.1%; in assay [4], 28.6%; in assay [5] it was 20.2%; in assay [6] it was 23%.

As for `CCCc1c(O)ccc(C)c1C`, the growth inhibition was 14.6% in assay [1]; 2.5% in assay [2]; 1.1% in assay [3]; -36.2% in assay [4]; -7.35% in assay [5]; 32.4% in assay [6].

Consider `C(=N/Nc1ccncc1)/c1ccc2ccccc2n1`, for which the growth inhibition is -1.8% in assay [1]; -22.6% in assay [2]; -11.4% in assay [3]; -26.9% in assay [4]; -7.65% in assay [5]; 4.05% in assay [6].

With `COc1cc(OC)cc(N2CCC(c3c(N)nc(N)nc3Cl)CC2)c1`, the growth inhibition in assay [1] was -4.1%; in assay [2], 10.1%; in assay [3], -8.65%; in assay [4], -2.25%; in assay [5], 15.2%; in assay [6], -18.3%.

As to `CC(CO)(NC(=O)c1ccccc1)C(=O)O` (stereo unspecified), the growth inhibition in assay [1] was 13.4%; in assay [2], 9.25%; in assay [3], 22.5%; in assay [4], 11.1%; in assay [5] it was 3.45%; in assay [6], 23.4%.

Consider `CC(=O)Nc1ccc[n+](CC(=O)c2ccc(F)cc2)c1`, for which the growth inhibition in assay [1] is -8.95%; in assay [2], 0.85%; in assay [3], 4.35%; in assay [4], -42.6%; in assay [5] it was -5.45%; in assay [6] it was 8.65%.

As for `Nc1ncnc2c1c1cncnc1n2C1OC(CO)C(O)C1O` (stereo unspecified), the growth inhibition in assay [1] is 9.55%; in assay [2], -4.75%; in assay [3] it was -9.55%; in assay [4] it was 16.1%; in assay [5] it was 7.45%; in assay [6] it was 17.1%.

For `C/C=C\C=C\C(=O)O`, the growth inhibition in assay [1] was -30.4%; in assay [2] it was -17%; in assay [3] it was -38.3%; in assay [4], 4.3%; in assay [5] it was -19.8%; in assay [6] it was -31.9%.

With `CC(=O)C1=C(O)C(Cc2ccccc2)NC1=O` (stereo unspecified), the growth inhibition is 11.9% in assay [1]; -0.2% in assay [2]; 1.95% in assay [3]; -37.1% in assay [4]; -18.4% in assay [5]; 10.7% in assay [6].

In the case of `O=C(NCc1ccccc1)C(O)c1ccccc1` (stereo unspecified), the growth inhibition in assay [1] is 25.2%; in assay [2], 4.8%; in assay [3], -1.25%; in assay [4], 0.6%; in assay [5], 8.2%; in assay [6], 12.7%.

As to `CC(C)n1nnnc1-c1ccccc1`, the growth inhibition in assay [1] was -6.45%; in assay [2], -8.5%; in assay [3] it was 2%; in assay [4], -15.9%; in assay [5] it was -3.1%; in assay [6], 1.15%.

Regarding `CCOC(=O)Nc1cc2c(c(N)n1)N=C(c1ccc(Cl)cc1Cl)CN2`, the growth inhibition was 33.4% in assay [1]; -29.5% in assay [2]; 25.6% in assay [3]; -5.1% in assay [4]; -6% in assay [5]; -8.45% in assay [6].
